PubChem BioAssay (NCATS)
Records with an inconclusive call do not appear. Active and inactive are the calls of the source. Unless noted, the call rests on the fitted dose curve; in most records, active means well fitted curve in the direction sought with a large enough effect; inconclusive means small, poorly fitted or top-dose-only effect, or another doubt; inactive means no such curve, though single readings can be large; an effect the other way counts as inactive or inconclusive.

Assays:
[1] = target: Lysosomal acid glucosylceramidase (Homo sapiens) (UniProt P04062); assay: Glucocerebrosidase-p2 (AID 348; in the data active means potency below about 10 µM; further: potency means the concentration at half of the fitted maximal effect); settings: purified GBA, blue fluorogenic substrate, 40 min
Summary of the method: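 Normal human glucocerebrosidase (0.2 nM) with blue fluorogenic substrate (80 uM final) in citrate/phosphate pH 5.9 with 10mM sodium taurocholate, 0.01% tween-20; 40 min RT, NaOH/glycine stop; fluorescence Ex 365/Em 440; AC50 from a titration from 0.6 nM upwards.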

[2] = AP1 Signaling Pathway (AID 357; active means well fitted curve in either direction with a large enough effect, not every such curve was filed as active;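 further: ME-180 reporter cells stimulated with EGF at its EC50 level; on the % scale 0 is the no-effect control and ±100 the full control effect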); settings: ME-180 AP-1-bla reporter, EGF-induced, beta-lactamase ratio, 5 h; at 7.69 µM (top of the series) unless noted
Summary of the method: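 Read-out was the 460nm/530nm emission ratio (excitation 405nm) after CCF4 loading for 2.5 hours at room temperature. Cells carried an AP-1-driven beta-lactamase reporter, were stimulated with EC50 EGF plus compound for 5 hours, and AC50 values came from titrations.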

[3] = NFAT Signaling Pathway (AID 444; active means well fitted curve in either direction with a large enough effect, not every such curve was filed as active;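 further: carbachol stimulus at about its EC50 of 1 µM final; on the % scale 0 is the no-effect control and ±100 the full control effect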); settings: Jurkat NFAT-bla M1, carbachol, beta-lactamase ratio, 5 h; at 7.69 µM (top of the series) unless noted
Summary of the method: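 Jurkat cells carrying an NFAT-driven β-lactamase reporter and co-transfected muscarinic M1 receptor were treated with compound plus carbachol (1 uM final, an EC50 level) for 5 h at 37 °C. CCF4 loading followed for 1 h at RT; 460/530 nm ratio gave %activity.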

[4] = Stat Signaling Pathway (AID 446; active means well fitted curve in either direction with a large enough effect, not every such curve was filed as active;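 further: ME-180 cervical cancer cells given 40 pM IL-6 alongside compound; SIE-controlled beta-lactamase reporter measured as 460/530 nm FRET emission ratio; on the % scale 0 is the no-effect control and ±100 the full control effect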); settings: ME-180 SIE beta-lactamase reporter, IL-6 stimulated, 5 h; at 7.69 µM (top of the series) unless noted
Summary of the method: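 Emission at 460 and 530 nm (excitation 405 nm) reports SIE-controlled beta-lactamase in ME-180 cells. Cells received compound with 40 pM IL-6 for 5 hrs at 37 C; data scaled between 300 pM IL-6 and 125 nM JAK-inhibitor controls.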

[5] = target: Glucocorticoid receptor (Homo sapiens) (UniProt P04150); assay: GR-GFP Redistribution (AID 450;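 active means compounds whose dose series gives a full or clear partial fitted curve of increased nuclear translocation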; further: potency means the concentration at half of the fitted maximal effect); settings: U2OS GR-GFP nuclear translocation, laser cytometry, 2 h
[6] = target: Glucocorticoid receptor (Homo sapiens) (UniProt P04150); assay: GR-EFC Redistribution (AID 451; calls by dose curve; further: potency means the concentration at half of the fitted maximal effect); settings: CHO-K1 GR-EFC translocation, beta-gal luminescence, 2 h
Summary of the method: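 CHO-K1 cells stably expressing nuclear-localized β-gal enzyme acceptor and GR fused C-terminally to the enzyme donor fragment; ligand-driven nuclear translocation restores β-gal by complementation. Compounds titrated up to 46 uM final, 2 h at 37 °C; luminescence read.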

[7] = target: Mitogen-activated protein kinase 10 (Mus musculus) (UniProt Q61831); assay: JNK3 AlphaScreen Assay (AID 530; active means well fitted curve in either direction with a large enough effect, not every such curve was filed as active;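 further: kinase came from lysate of stimulated human HepG2 cells; signal reports phosphorylation of biotinylated GST-cJun 1-79 at Ser73 with 10 µM ATP; on the % scale 0 is the no-effect control and ±100 the full control effect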); settings: JNK3 lysate, c-Jun phosphorylation; series mostly up to 57.1 µM
Summary of the method: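 Phosphorylation of biotinylated GST-cJun(1-79) at Ser73 is measured by AlphaScreen proximity luminescence. Enzyme is JNK3 in HepG2 lysates activated with interleukin-1beta and tumor necrosis factor alpha; ATP is 10 uM final.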

[8] = target: 3',5'-cyclic-AMP phosphodiesterase 4B (Homo sapiens) (UniProt Q07343); assay: qHTS Assay for Inhibitors of PDE-IV (AID 607; active means well fitted activation curve with a large enough effect in the main read-out, with a control signal flat, not every such curve was filed as active; further: % of control where 0% means no effect); settings: HEK293 ACTOne CNG channel cells, membrane potential fluorescence; series mostly up to 22.9 µM
Summary of the method: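 The readout is membrane depolarisation from a cAMP-sensing CNG channel, detected with a potential dye at ex 535/em 590. Cells were HEK293-derived (endogenous PDE-IV) at 1000 cells/well, titrated up to 22.9 uM final.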

[9] = qHTS Assay for Lipid Storage Modulators (AID 1519; calls by dose curve); settings: Drosophila S3 cells, BODIPY lipid droplet/cell ratio, laser cytometry, cells loaded with oleic acid; for activity change, negative = inhibition: at 57.5 µM (top of the series)
Summary of the method: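 Cells seeded at 5,000 per well were treated with compounds over a concentration series and loaded with oleic acid (400 uM, as added). Lipid droplet fluorescence (488 nm excitation, 500-530 nm channel) was read by laser-scanning cytometry and normalized to 20 uM Triacsin C.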

[10] = target: Dual specificity protein kinase CLK4 (Homo sapiens) (UniProt Q9HAZ1); assay: qHTS Assay for Inhibitors of CDC-like Kinase 4 (Kinase-Glo Assay) (AID 1770); settings: recombinant Clk4, Kinase-Glo ATP depletion luminescence; series mostly up to 66.7 µM; further: nearly all actives have a fitted effect of over 65% in size; further: potency means the concentration at half of the fitted maximal effect
Summary of the method: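 Recombinant human Clk4 (25 nM) phosphorylated RS repeat peptide (100 uM) with 1 uM ATP in Tris pH 7.5/MgCl2/EGTA/DTT/Triton buffer for 4.5 h at room temperature. Residual ATP was quantified by Kinase-Glo luciferase luminescence.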

[11] = target: Dual specificity protein kinase CLK4 (Homo sapiens) (UniProt Q9HAZ1); assay: qHTS Assay for Inhibitors of CDC-like Kinase 4 (ADP-Glo Assay) (AID 1771); settings: recombinant CLK4, ADP-Glo luminescence; series mostly up to 80 µM; further: nearly all actives have a fitted effect of over 70% in size; further: potency means the concentration at half of the fitted maximal effect
Summary of the method: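 ADP production was read by ADP-Glo luminescence after residual ATP depletion, following 1 h room-temperature reaction of 25 nM Clk4, 1 uM ATP and 100 uM RS peptide with MgCl2, EGTA, DTT and Triton X-100.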

[12] = target: Dual specificity protein kinase CLK4 (Homo sapiens) (UniProt Q9HAZ1); assay: qHTS Assay for Inhibitors of CDC-like Kinase 4 (ADP-FP Assay) (AID 1795); settings: Transcreener ADP fluorescence polarization; series mostly up to 50 µM; further: nearly all actives have a fitted effect of over 60% in size; further: potency means the concentration at half of the fitted maximal effect
Summary of the method: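 Recombinant human Clk4 (6.25 nM) phosphorylated RS repeat peptide (100 uM) with 1 uM ATP in Tris pH 7.5/MgCl2/EGTA/DTT/Triton buffer for one hour. ADP was quantified by Transcreener competitive fluorescence polarization against an ADP calibration curve.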

[13] = Primary qHTS for small molecule stabilizers of the endoplasmic reticulum resident proteome: Secreted ER Calcium Modulated Protein (SERCaMP) assay (AID 1508630); settings: SH-SY5Y GLuc-SERCaMP (Gaussia luciferase released on ER calcium loss) secretion, thapsigargin, luminescence; series mostly up to 38.4 µM; further: on the % scale 0 is the no-effect control and ±100 the full control effect
Summary of the method: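 The SH-SY5Y reporter protocol was run at 3 concentrations up to 38.3 uM (primary) or 11 concentrations (follow-up): 16 h compound, 100 nM thapsigargin for 4 h, then extracellular luciferase luminescence.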

[14] = target: Ubiquitin carboxyl-terminal hydrolase 1 (Homo sapiens) (UniProt O94782); assay: Inhibitors of USP1/UAF1: Pilot qHTS (AID 504865); settings: purified USP1/UAF1, Ub-rhodamine cleavage fluorescence; series mostly up to 54.9 µM;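 further: rhodamine fluorescence freed from ubiquitin-rhodamine substrate followed over time; top concentration of the series differs between compounds; on the % scale 0 is the no-effect control and ±100 the full control effect; nearly all actives have a fitted effect of over 35% in size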
Summary of the method: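 USP1/UAF1 complex (1nM) preincubated with compound 15 min at room temperature, then Ub-Rho substrate (150nM final) added. Fluorescence read kinetically at 480/540 nm, 6 reads every 60 seconds. Buffer: 50mM HEPES pH 7.8, 0.5mM EDTA, 0.1 mg/ml BSA, 1mM TCEP, 0.01% Tween-20.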

[15] = target: Cytochrome P450 1A2 (Homo sapiens) (UniProt P05177); assay: p450-cyp1a2 (AID 410; calls by dose curve; further: potency means the concentration at half of the fitted maximal effect); settings: recombinant CYP1A2, luciferin-ME demethylation, luminescence; series mostly up to 57 µM
Summary of the method: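 Luminescent demethylation readout: Luciferin-ME (100uM, equal to Km) turned over by 20nM CYP1A2 for 60 min at room temperature after NADPH regeneration addition, following 10 min compound preincubation. Normalization used 57 uM furafylline as full inhibition.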

[16] = target: Cytochrome P450 3A4 (Homo sapiens) (UniProt P08684); assay: qHTS Assay for Inhibitors and Substrates of Cytochrome P450 3A4 (AID 884); settings: recombinant CYP3A4, Luciferin-PPXE luminescence; series mostly up to 57.1 µM; further: potency means the concentration at half of the fitted maximal effect; nearly all actives have a fitted effect of over 50% in size
Summary of the method: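 Luminescent readout of luciferin produced by CYP3A4 (20 nM) dealkylation of Luciferin-PPXE, 25 uM (its KM). NADPH-driven reaction ran 60 min at RT after 10 min compound preincubation; data scaled to 57 uM ketoconazole as 100% inhibition.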

[17] = target: Cytochrome P450 3A4 (Homo sapiens) (UniProt P08684); assay: qHTS Assay for Activators of Cytochrome P450 3A4 (AID 885); settings: recombinant CYP3A4, Luciferin-PPXE luminescence, 60 min; series mostly up to 57.1 µM; further: nearly all actives have a fitted effect of over 65% in size
Summary of the method: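 Activators are scored by enhanced luminescence from CYP3A4 conversion of luciferin-PPXE (25uM, equal to KM) to luciferin, after 60 min at RT with an NADPH-regenerating system.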

[18] = qHTS Assay for Identification of Small Molecule Agonists for Hypoxia Response Element Signaling Pathway (AID 914; active means well fitted activation curve with a large enough effect in the signal ratio, with a control signal flat, not every such curve was filed as active; the % refers to the signal ratio; further: potency means the concentration at half of the fitted maximal effect); settings: ME-180 (cervical carcinoma) HRE-bla reporter, beta-lactamase ratio, CoCl2, 17 h; activation: stronger effect = higher value
Summary of the method: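 Reporter activity (beta-lactamase, CCF4 460nm/530nm ratio) in HRE-bla ME-180 cells is recorded after 17 h compound exposure with EC50 CoCl2 at 37 degrees Celsius. AC50 values come from titration data.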

[19] = measured here: cell count channel max response
[20] = measured here: lipid channel max response

Dual specificity protein kinase CLK4 (Homo sapiens), sequence (Q9HAZ1 whole entry, looked up): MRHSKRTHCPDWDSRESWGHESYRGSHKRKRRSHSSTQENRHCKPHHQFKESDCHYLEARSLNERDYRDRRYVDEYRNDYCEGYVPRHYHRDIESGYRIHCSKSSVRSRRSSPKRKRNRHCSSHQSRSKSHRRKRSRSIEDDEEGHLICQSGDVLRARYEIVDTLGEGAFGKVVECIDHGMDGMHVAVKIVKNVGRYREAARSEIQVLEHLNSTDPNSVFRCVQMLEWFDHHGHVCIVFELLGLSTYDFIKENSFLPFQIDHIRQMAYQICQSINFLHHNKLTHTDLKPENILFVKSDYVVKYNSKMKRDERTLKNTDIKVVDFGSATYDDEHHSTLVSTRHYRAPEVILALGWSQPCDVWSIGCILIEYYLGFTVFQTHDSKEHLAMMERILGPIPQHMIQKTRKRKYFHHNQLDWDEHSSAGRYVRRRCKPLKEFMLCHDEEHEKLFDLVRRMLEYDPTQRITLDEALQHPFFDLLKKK
Glucocorticoid receptor (Homo sapiens), sequence (P04150 whole entry, looked up, the tested form may be a part): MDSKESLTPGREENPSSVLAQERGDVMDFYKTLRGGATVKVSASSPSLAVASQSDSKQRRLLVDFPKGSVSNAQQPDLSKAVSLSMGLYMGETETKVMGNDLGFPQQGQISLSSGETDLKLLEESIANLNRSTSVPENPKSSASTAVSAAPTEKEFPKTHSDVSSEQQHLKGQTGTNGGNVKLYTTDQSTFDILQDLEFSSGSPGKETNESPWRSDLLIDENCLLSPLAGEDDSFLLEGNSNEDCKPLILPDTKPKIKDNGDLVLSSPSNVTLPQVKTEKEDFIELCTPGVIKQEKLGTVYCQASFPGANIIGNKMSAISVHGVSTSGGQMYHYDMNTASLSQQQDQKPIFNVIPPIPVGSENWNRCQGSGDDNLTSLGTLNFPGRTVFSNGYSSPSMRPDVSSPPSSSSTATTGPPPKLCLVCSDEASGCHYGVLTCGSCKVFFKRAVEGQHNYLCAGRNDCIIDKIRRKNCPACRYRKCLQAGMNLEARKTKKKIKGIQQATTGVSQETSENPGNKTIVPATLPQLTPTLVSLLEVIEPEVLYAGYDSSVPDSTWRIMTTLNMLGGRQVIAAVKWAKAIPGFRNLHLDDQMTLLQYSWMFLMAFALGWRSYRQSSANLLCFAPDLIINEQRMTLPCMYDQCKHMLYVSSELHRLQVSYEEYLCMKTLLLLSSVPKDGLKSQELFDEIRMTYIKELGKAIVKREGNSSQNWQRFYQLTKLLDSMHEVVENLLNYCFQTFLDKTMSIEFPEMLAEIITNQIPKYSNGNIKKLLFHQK
Cytochrome P450 3A4 (Homo sapiens), sequence (P08684 whole entry, looked up): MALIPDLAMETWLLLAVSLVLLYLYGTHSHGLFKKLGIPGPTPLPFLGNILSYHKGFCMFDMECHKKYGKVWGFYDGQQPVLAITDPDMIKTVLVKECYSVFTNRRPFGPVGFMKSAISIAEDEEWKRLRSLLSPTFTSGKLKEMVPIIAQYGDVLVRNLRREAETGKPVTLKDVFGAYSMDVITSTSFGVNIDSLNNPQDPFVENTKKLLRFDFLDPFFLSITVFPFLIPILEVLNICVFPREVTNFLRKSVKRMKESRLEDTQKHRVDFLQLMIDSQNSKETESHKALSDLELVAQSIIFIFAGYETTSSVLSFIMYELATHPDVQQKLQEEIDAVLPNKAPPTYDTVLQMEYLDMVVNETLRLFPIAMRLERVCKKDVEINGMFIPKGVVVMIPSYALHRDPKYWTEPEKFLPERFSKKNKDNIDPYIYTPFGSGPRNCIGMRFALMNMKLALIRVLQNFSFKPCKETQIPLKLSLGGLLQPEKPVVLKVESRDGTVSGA
Lysosomal acid glucosylceramidase (Homo sapiens), sequence (P04062 whole entry, looked up): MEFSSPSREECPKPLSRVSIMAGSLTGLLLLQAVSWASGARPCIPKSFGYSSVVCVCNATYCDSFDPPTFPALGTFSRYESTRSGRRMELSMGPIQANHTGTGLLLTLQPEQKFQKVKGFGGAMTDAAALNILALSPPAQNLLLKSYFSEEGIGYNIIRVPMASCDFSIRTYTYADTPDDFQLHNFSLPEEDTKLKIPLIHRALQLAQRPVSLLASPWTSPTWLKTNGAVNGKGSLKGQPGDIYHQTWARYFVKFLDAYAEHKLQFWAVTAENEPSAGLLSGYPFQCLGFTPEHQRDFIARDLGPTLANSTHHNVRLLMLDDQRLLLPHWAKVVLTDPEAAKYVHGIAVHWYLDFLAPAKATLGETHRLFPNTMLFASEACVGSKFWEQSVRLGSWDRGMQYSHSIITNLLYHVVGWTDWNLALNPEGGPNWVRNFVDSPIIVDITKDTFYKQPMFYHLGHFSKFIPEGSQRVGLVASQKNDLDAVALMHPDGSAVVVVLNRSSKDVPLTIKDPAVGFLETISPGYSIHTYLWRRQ
Cytochrome P450 1A2 (Homo sapiens), sequence (P05177 whole entry, looked up): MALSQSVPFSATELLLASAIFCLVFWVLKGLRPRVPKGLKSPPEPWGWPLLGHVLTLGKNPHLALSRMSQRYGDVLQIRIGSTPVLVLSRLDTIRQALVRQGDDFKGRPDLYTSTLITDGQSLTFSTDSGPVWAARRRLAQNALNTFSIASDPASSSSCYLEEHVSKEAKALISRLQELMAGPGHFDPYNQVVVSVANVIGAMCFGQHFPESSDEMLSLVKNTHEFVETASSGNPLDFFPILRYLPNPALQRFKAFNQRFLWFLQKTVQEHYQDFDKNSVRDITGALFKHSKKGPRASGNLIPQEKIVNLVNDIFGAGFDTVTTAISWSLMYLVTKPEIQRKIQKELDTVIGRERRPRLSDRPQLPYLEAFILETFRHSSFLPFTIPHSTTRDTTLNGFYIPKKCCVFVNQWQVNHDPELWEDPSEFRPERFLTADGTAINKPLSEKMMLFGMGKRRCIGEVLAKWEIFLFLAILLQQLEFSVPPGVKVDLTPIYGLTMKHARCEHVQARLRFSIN
Ubiquitin carboxyl-terminal hydrolase 1 (Homo sapiens), sequence (O94782 whole entry, looked up): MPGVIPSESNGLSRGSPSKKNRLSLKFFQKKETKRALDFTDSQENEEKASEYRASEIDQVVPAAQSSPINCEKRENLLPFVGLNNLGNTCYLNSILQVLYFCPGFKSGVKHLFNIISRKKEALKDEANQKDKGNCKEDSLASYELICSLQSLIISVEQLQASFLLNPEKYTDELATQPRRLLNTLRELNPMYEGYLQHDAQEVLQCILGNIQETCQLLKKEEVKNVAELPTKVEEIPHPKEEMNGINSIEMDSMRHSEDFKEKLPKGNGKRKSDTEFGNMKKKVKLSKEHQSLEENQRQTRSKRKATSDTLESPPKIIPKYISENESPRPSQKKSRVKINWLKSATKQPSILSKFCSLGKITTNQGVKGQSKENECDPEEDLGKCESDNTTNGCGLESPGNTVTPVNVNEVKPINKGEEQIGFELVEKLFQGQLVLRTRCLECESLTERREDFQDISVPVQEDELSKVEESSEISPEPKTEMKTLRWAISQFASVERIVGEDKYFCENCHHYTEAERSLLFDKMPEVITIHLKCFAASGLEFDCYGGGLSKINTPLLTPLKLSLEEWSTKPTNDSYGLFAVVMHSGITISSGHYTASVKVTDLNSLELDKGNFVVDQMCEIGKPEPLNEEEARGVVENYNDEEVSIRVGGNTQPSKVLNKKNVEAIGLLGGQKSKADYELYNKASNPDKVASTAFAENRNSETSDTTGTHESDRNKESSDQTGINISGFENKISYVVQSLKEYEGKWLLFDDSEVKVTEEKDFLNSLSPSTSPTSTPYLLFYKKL
3',5'-cyclic-AMP phosphodiesterase 4B (Homo sapiens), sequence (Q07343 whole entry, looked up): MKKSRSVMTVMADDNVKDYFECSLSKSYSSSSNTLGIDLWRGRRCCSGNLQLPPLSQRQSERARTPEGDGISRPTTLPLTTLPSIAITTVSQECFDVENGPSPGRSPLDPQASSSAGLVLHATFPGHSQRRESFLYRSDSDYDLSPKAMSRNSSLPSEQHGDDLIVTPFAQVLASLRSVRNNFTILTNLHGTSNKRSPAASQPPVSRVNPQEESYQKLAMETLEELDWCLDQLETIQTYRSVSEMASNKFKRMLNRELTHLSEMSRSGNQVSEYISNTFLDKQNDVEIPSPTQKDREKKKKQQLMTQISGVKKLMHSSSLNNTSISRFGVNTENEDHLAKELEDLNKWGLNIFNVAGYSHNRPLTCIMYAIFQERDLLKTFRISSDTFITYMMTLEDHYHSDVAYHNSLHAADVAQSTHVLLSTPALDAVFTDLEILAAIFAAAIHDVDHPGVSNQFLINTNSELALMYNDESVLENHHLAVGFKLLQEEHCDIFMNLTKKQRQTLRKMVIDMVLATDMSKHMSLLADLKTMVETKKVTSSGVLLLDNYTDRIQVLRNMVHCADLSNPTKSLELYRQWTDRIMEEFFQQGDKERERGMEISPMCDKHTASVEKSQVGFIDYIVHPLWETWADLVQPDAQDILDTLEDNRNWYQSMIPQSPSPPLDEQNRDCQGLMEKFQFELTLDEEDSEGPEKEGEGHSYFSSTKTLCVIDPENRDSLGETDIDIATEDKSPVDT

O=c1c(-c2cc(F)cc(F)c2)nc2cnc(N3CCOCC3)nc2n1Cc1cccs1
inactive: Potency [1] > 11.4 µM | activity change, negative = inhibition [2] 6.66% | activity change, negative = inhibition [3] 22.7% | activity, negative = inhibition [4] 6.69% | Potency [5] > 9.22 µM | Potency [6] > 46 µM | outcome [7] | Potency [8] | activity change, negative = inhibition [9] 3.39% | Potency [10] | Potency [11] | Potency [12] | Potency [13]
23.4%: max response [9, 20]
18.1%: max response [9, 19]

COc1ccc(-c2nc3cnc(Oc4cccc(Cl)c4)nc3n(CCC#N)c2=O)cc1
13.8%: max response [9, 19]
inactive: Potency [1] > 11.4 µM | activity change, negative = inhibition [2] -19.7% | activity, negative = inhibition [4] -7.46% | Potency [5] > 9.22 µM | Potency [6] > 46 µM | outcome [7] | Potency [8] | activity change, negative = inhibition [9] 2.97% | Potency [10] | Potency [11] | Potency [12] | Potency [14] | Potency [13]
14.8%: max response [9, 20]

c1ccc(CNc2ncnc3ccc(-c4cccnc4)cc23)cc1
inactive: Potency [1] > 11.4 µM | activity, negative = inhibition [4] -1.78% | Potency [5] > 46 µM | Potency [6] > 46 µM | outcome [7] | Potency [17] | activity change, negative = inhibition [9] -2.12% | Potency [14] | Potency [13]
14%: max response [9, 19]
9.68%: max response [9, 20]
active: Potency [15] 0.126 µM | Potency [16] 1.26 µM | Potency [10] 3.16 µM | Potency [11] 3.16 µM | Potency [12] 2.24 µM

CN1CCN(c2ncc3nc(-c4cc(F)cc(F)c4)c(=O)n(Cc4cccs4)c3n2)CC1
inactive: Potency [1] > 11.4 µM | Potency [5] > 9.22 µM | Potency [6] > 46 µM | outcome [7] | Potency [8] | Potency [17] | activity change, negative = inhibition [9] -9.14% | Potency [10] | Potency [11] | Potency [12] | Potency [14] | Potency [13]
active: Potency [15] 6.31 µM | activity change, negative = inhibition [3] 168% [activator] | Potency [18] 3.16 µM
17.2%: max response [9, 19]
3.46%: max response [9, 20]

CN1CCN(c2ncc3ncc(=O)n(C4CC4)c3n2)CC1
inactive: Potency [1] > 11.4 µM | activity change, negative = inhibition [2] -15.2% | activity change, negative = inhibition [3] -12.8% | activity, negative = inhibition [4] -9.77% | Potency [5] > 9.22 µM | Potency [6] > 46 µM | outcome [7] | Potency [8] | activity change, negative = inhibition [9] -0.747% | Potency [10] | Potency [11] | Potency [12] | Potency [13]
-12.9%: max response [9, 20]
-13.5%: max response [9, 19]

COCCn1c(=O)c(-c2ccc(Cl)cc2)nc2cnc(Nc3ccccc3)nc21
inactive: Potency [1] > 11.4 µM | Potency [5] > 9.22 µM | Potency [6] > 46 µM | outcome [7] | Potency [8] | activity change, negative = inhibition [9] 3.97% | Potency [10] | Potency [11] | Potency [12] | Potency [14] | Potency [13]
12.1%: max response [9, 20]
10.8%: max response [9, 19]
active: Potency [15] 20 µM | Potency [18] 2.51 µM
